Source: PubChem BioAssay (NCATS)
Inconclusive results are not listed. Active and inactive are the calls of the source. Unless noted, the call rests on the fitted dose curve; in most records, active means well fitted curve in the direction sought with a large enough effect; inconclusive means small, poorly fitted or top-dose-only effect, or another doubt; inactive means no such curve, though single readings can be large; an effect the other way counts as inactive or inconclusive.

What was measured:
[1] = molecular target: Lysosomal acid glucosylceramidase (Homo sapiens) (UniProt P04062); assay: Glucocerebrosidase-p2 (AID 348; in the data active means potency below about 10 µM; further: potency means the concentration at half of the fitted maximal effect); conditions: purified GBA, blue fluorogenic substrate, 40 min
How it was run: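 Compounds titrated from 0.6 nM upwards against 0.2 nM enzyme in pH 5.9 citric acid/KH2PO4, taurocholate, tween-20; blue fluorogenic substrate 80 uM, 40 min room temperature, stopped and read Ex 365/Em 440 for AC50.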

[2] = AP1 Signaling Pathway (AID 357; active means well fitted curve in either direction with a large enough effect, not every such curve was filed as active; further: on the % scale 0 is the no-effect control and ±100 the full control effect); conditions: ME-180 AP-1-bla reporter, EGF-induced, beta-lactamase ratio, 5 h; at 7.69 µM (top of the series) unless noted
How it was run: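 AP-1-bla ME-180 cells with beta-lactamase reporter under AP-1 response element, stimulated with EC50 EGF; compounds titrated, 5 hours at 37 degrees Celsius. CCF4 read at 460/530 nm ratio; positive and negative modulators judged by AC50.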

[3] = molecular target: Cytochrome P450 1A2 (Homo sapiens) (UniProt P05177); assay: p450-cyp1a2 (AID 410; calls by dose curve; further: potency means the concentration at half of the fitted maximal effect); conditions: recombinant CYP1A2, luciferin-ME demethylation, luminescence; series mostly up to 57 µM
How it was run: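 Inhibition was calculated relative to 57 uM furafylline (full inhibition). The reaction used human CYP1A2 at 20nM with Luciferin-ME at its Km, 100uM, driven by an NADPH-regenerating system for 60 min at room temperature.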

[4] = Stat Signaling Pathway (AID 446; active means well fitted curve in either direction with a large enough effect, not every such curve was filed as active;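 further: ME-180 cervical cancer cells given 40 pM IL-6 alongside compound; SIE-controlled beta-lactamase reporter measured as 460/530 nm FRET emission ratio; on the % scale 0 is the no-effect control and ±100 the full control effect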); conditions: ME-180 SIE beta-lactamase reporter, IL-6 stimulated, 5 h; at 7.69 µM (top of the series) unless noted
How it was run: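 Screening format detects activators and inhibitors alike: ME-180 SIE-bla cells stimulated at 40 pM IL-6 for 5 hrs with compound, then dual-emission beta-lactamase read at 405 nm excitation.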

[5] = molecular target: Glucocorticoid receptor (Homo sapiens) (UniProt P04150); assay: GR-GFP Redistribution (AID 450;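 active means compounds whose dose series gives a full or clear partial fitted curve of increased nuclear translocation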; further: potency means the concentration at half of the fitted maximal effect); conditions: U2OS GR-GFP nuclear translocation, laser cytometry, 2 h
[6] = molecular target: Glucocorticoid receptor (Homo sapiens) (UniProt P04150); assay: GR-EFC Redistribution (AID 451; calls by dose curve; further: potency means the concentration at half of the fitted maximal effect); conditions: CHO-K1 GR-EFC translocation, beta-gal luminescence, 2 h
How it was run: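 CHO-K1 cells stably expressing nuclear-localized β-gal enzyme acceptor and GR fused C-terminally to the enzyme donor fragment; ligand-driven nuclear translocation restores β-gal by complementation. Compounds titrated up to 46 uM final, 2 h at 37 °C; luminescence read.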

[7] = molecular target: Mitogen-activated protein kinase 10 (Mus musculus) (UniProt Q61831); assay: JNK3 AlphaScreen Assay (AID 530; active means well fitted curve in either direction with a large enough effect, not every such curve was filed as active;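 further: kinase came from lysate of stimulated human HepG2 cells; signal reports phosphorylation of biotinylated GST-cJun 1-79 at Ser73 with 10 µM ATP; on the % scale 0 is the no-effect control and ±100 the full control effect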); conditions: JNK3 lysate, c-Jun phosphorylation; series mostly up to 57.1 µM
How it was run: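 JNK3 came from HepG2 lysates pre-activated with IL-1beta and TNF-alpha and phosphorylated biotinylated GST-cJun (1-79) at 10 uM ATP, pH 7.6, room temperature. Compounds were titrated. AlphaScreen signal used anti-phospho-cJun (Ser73) antibody.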

[8] = molecular target: 3',5'-cyclic-AMP phosphodiesterase 4B (Homo sapiens) (UniProt Q07343); assay: qHTS Assay for Inhibitors of PDE-IV (AID 607; active means well fitted activation curve with a large enough effect in the main read-out, with a control signal flat, not every such curve was filed as active; further: % of control where 0% means no effect); conditions: HEK293 ACTOne CNG channel cells, membrane potential fluorescence; series mostly up to 22.9 µM
How it was run: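 The readout is membrane depolarisation from a cAMP-sensing CNG channel, detected with a potential dye at ex 535/em 590. Cells were HEK293-derived (endogenous PDE-IV) at 1000 cells/well, titrated up to 22.9 uM final.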

[9] = molecular target: Cytochrome P450 2C19 (Homo sapiens) (UniProt P33261); assay: qHTS Assay for Inhibitors and Substrates of Cytochrome P450 2C19 (AID 899); conditions: recombinant CYP2C19, luciferin-H EGE luminescence; series mostly up to 57.1 µM; further: on the % scale 0 is the no-effect control and ±100 the full control effect; nearly all actives have a fitted effect of over 60% in size
How it was run: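 Human CYP2C19 (5nM) with Luciferin-H EGE at 10uM (its KM) in 50mM KPO4 was preincubated with compound for 10 min at 37C. NADPH regeneration started a 60 min 37C reaction. Luciferin was read by luminescence, normalized to 57uM ketoconazole.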

[10] = qHTS Assay for Lipid Storage Modulators (AID 1519; calls by dose curve; further: potency means the concentration at half of the fitted maximal effect); conditions: Drosophila S3 cells, BODIPY lipid droplet/cell ratio, laser cytometry, cells loaded with oleic acid; for activity change, negative = inhibition: at 57.5 µM (top of the series)
How it was run: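 Cells seeded at 5,000 per well were treated with compounds over a concentration series and loaded with oleic acid (400 uM, as added). Lipid droplet fluorescence (488 nm excitation, 500-530 nm channel) was read by laser-scanning cytometry and normalized to 20 uM Triacsin C.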

[11] = molecular target: Dual specificity protein kinase CLK4 (Homo sapiens) (UniProt Q9HAZ1); assay: qHTS Assay for Inhibitors of CDC-like Kinase 4 (Kinase-Glo Assay) (AID 1770); conditions: recombinant Clk4, Kinase-Glo ATP depletion luminescence; series mostly up to 66.7 µM; further: on the % scale 0 is the no-effect control and ±100 the full control effect; nearly all actives have a fitted effect of over 65% in size
How it was run: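 Substrate mix (RS peptide 100 uM, ATP 1 uM) dispensed, compound pinned in, then Clk4 added to 25 nM final. Incubated 4.5 h at RT; Kinase-Glo reagent added, luminescence read after 5 min.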

[12] = molecular target: Dual specificity protein kinase CLK4 (Homo sapiens) (UniProt Q9HAZ1); assay: qHTS Assay for Inhibitors of CDC-like Kinase 4 (ADP-Glo Assay) (AID 1771); conditions: recombinant CLK4, ADP-Glo luminescence; series mostly up to 80 µM; further: on the % scale 0 is the no-effect control and ±100 the full control effect; nearly all actives have a fitted effect of over 70% in size
How it was run: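 Kinase reaction: Clk4 at 25 nM, RS repeat peptide substrate at 100 uM, ATP at 1 uM, 1 hr, room temperature. Product ADP detected as luciferase signal via ADP-Glo.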

[13] = molecular target: Dual specificity protein kinase CLK4 (Homo sapiens) (UniProt Q9HAZ1); assay: qHTS Assay for Inhibitors of CDC-like Kinase 4 (ADP-FP Assay) (AID 1795); conditions: Transcreener ADP fluorescence polarization; series mostly up to 50 µM;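 further: recombinant human CLK4 phosphorylating RS repeat peptide at 1 µM ATP; on the % scale 0 is the no-effect control and ±100 the full control effect; nearly all actives have a fitted effect of over 60% in size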
How it was run: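 Clk4 6.25 nM; RS peptide 100 uM; ATP 1 uM; 25 mM Tris pH 7.5, 10 mM MgCl2; 1 h reaction. ADP detected via antibody/orange tracer FP displacement; TG003 positive control.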

[14] = molecular target: Ubiquitin carboxyl-terminal hydrolase 1 (Homo sapiens) (UniProt O94782); assay: Inhibitors of USP1/UAF1: Pilot qHTS (AID 504865); conditions: purified USP1/UAF1, Ub-rhodamine cleavage fluorescence; series mostly up to 54.9 µM;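 further: rhodamine fluorescence freed from ubiquitin-rhodamine substrate followed over time; top concentration of the series differs between compounds; on the % scale 0 is the no-effect control and ±100 the full control effect; nearly all actives have a fitted effect of over 35% in size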
How it was run: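 In 50mM HEPES pH 7.8 containing 0.5mM EDTA, 1mM TCEP, 0.1 mg/ml BSA and 0.01% Tween-20, 1nM USP1/UAF1 is exposed to compound for 15 min, then Ub-Rho (150nM final) is added and fluorescence is read over time.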

[15] = Primary qHTS for small molecule stabilizers of the endoplasmic reticulum resident proteome: Secreted ER Calcium Modulated Protein (SERCaMP) assay (AID 1508630); conditions: SH-SY5Y GLuc-SERCaMP (Gaussia luciferase released on ER calcium loss) secretion, thapsigargin, luminescence; series mostly up to 38.4 µM; further: on the % scale 0 is the no-effect control and ±100 the full control effect
How it was run: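 GLuc-SERCaMP-expressing SH-SY5Y cells, pretreated 16 h with compound, are challenged with thapsigargin to empty ER calcium stores; after 4 h, coelenterazine is added directly to the medium and luminescence is imaged.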

[16] = NFAT Signaling Pathway (AID 444; active means well fitted curve in either direction with a large enough effect, not every such curve was filed as active); conditions: Jurkat NFAT-bla M1, carbachol, beta-lactamase ratio, 5 h; at 7.69 µM (top of the series) unless noted
How it was run: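 Jurkat cells carrying an NFAT-driven β-lactamase reporter and co-transfected muscarinic M1 receptor were treated with compound plus carbachol (1 uM final, an EC50 level) for 5 h at 37 °C. CCF4 loading followed for 1 h at RT; 460/530 nm ratio gave %activity.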

[17] = molecular target: Cytochrome P450 3A4 (Homo sapiens) (UniProt P08684); assay: qHTS Assay for Activators of Cytochrome P450 3A4 (AID 885); conditions: recombinant CYP3A4, Luciferin-PPXE luminescence, 60 min; series mostly up to 57.1 µM; further: nearly all actives have a fitted effect of over 65% in size
How it was run: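 Steps: enzyme/substrate mix dispensed; compound added, 10 min RT; NADPH regeneration solution added, 60 min RT; luciferin detection buffer stops reaction; 20 min later luminescence measured.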

[18] = molecular target: Cytochrome P450 3A4 (Homo sapiens) (UniProt P08684); assay: qHTS Assay for Inhibitors and Substrates of Cytochrome P450 3A4 (AID 884); conditions: recombinant CYP3A4, Luciferin-PPXE luminescence; series mostly up to 57.1 µM; further: potency means the concentration at half of the fitted maximal effect; nearly all actives have a fitted effect of over 50% in size
How it was run: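 20 nM human CYP3A4 with 25 uM Luciferin-PPXE (at KM) in 200 mM KPO4, preincubated 10 min with compound; NADPH regeneration started a 60 min RT reaction. Luciferin detected by luminescence, normalized to 57 uM ketoconazole as full inhibition.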

[19] = measured here: cell count channel max response
[20] = measured here: lipid channel max response

Chain of Glucocorticoid receptor (Homo sapiens) (P04150 whole entry, looked up, the tested form may be a part): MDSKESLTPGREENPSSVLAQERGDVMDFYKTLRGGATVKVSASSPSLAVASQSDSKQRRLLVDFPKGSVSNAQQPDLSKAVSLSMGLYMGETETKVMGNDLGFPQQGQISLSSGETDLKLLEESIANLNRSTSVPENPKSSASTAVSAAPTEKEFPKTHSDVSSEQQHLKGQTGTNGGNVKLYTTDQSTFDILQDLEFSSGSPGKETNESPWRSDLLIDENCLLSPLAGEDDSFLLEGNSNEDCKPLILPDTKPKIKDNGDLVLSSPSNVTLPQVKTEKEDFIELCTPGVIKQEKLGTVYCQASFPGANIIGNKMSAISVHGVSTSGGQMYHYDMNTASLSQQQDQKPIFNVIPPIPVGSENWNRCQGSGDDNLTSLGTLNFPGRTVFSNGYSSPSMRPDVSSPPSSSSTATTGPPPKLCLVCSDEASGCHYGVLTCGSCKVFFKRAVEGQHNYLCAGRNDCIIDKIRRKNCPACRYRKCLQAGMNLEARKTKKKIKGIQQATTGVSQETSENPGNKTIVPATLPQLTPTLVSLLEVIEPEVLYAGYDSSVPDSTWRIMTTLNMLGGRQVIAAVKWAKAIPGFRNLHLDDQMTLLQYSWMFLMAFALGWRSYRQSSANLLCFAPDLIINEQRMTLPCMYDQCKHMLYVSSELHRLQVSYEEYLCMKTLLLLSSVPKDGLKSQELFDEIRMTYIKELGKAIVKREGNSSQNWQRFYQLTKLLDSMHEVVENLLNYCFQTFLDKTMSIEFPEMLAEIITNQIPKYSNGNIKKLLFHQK
Chain of Cytochrome P450 3A4 (Homo sapiens) (P08684 whole entry, looked up): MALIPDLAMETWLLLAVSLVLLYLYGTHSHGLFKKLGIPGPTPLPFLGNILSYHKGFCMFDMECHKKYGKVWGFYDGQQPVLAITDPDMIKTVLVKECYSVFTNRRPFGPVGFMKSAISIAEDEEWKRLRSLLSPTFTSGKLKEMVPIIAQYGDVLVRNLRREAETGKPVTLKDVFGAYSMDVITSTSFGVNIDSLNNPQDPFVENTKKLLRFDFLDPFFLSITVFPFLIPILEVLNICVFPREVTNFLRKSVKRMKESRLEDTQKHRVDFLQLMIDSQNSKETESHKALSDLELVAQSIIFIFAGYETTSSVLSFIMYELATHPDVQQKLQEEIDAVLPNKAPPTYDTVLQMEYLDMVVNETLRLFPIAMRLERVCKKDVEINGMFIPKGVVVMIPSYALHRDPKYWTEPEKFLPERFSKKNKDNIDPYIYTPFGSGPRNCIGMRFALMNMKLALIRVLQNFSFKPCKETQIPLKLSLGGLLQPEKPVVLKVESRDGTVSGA
Chain of Ubiquitin carboxyl-terminal hydrolase 1 (Homo sapiens) (O94782 whole entry, looked up): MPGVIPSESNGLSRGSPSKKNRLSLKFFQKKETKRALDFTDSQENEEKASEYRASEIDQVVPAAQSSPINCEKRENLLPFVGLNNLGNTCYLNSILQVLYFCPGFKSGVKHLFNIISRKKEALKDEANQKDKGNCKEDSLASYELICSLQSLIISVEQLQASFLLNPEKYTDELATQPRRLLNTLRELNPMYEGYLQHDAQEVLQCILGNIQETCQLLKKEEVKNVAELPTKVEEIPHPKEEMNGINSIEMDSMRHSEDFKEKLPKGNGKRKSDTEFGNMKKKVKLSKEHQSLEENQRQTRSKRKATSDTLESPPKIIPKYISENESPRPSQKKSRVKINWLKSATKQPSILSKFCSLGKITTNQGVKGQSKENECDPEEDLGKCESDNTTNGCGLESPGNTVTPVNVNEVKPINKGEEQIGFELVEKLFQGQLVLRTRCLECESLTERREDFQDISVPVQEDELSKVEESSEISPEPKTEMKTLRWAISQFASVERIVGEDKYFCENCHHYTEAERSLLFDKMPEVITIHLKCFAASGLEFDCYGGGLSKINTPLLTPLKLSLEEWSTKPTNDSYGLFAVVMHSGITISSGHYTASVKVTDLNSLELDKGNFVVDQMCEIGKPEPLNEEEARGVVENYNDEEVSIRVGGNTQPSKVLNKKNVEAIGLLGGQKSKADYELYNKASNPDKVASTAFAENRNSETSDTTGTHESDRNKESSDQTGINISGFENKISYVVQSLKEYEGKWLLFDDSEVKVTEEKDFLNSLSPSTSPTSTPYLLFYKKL
Chain of Lysosomal acid glucosylceramidase (Homo sapiens) (P04062 whole entry, looked up): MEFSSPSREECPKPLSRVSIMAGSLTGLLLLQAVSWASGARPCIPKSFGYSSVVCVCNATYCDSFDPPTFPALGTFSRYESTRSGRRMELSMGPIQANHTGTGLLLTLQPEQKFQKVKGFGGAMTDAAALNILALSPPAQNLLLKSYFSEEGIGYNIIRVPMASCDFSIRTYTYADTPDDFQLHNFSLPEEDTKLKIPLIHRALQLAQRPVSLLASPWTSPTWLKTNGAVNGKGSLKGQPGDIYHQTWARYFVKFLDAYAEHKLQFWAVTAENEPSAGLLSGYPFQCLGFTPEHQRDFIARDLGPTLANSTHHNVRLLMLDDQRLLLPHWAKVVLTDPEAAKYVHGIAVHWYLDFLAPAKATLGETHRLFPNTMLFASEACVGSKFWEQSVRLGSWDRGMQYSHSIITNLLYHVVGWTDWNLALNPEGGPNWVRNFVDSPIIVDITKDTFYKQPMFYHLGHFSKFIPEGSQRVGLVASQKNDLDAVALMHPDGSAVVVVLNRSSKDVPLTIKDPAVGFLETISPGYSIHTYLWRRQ
Chain of Dual specificity protein kinase CLK4 (Homo sapiens) (Q9HAZ1 whole entry, looked up): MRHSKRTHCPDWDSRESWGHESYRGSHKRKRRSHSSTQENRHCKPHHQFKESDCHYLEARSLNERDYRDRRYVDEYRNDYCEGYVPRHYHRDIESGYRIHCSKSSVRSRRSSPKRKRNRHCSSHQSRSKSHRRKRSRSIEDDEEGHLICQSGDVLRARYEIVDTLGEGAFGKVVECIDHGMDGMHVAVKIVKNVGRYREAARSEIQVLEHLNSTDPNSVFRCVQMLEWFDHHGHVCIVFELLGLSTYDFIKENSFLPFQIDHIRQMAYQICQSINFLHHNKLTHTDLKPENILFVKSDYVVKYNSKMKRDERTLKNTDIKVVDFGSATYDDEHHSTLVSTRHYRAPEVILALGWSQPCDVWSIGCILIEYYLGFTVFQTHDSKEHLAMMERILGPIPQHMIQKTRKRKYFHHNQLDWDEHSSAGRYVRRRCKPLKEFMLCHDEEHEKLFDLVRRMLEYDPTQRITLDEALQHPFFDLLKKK
Chain of Cytochrome P450 1A2 (Homo sapiens) (P05177 whole entry, looked up): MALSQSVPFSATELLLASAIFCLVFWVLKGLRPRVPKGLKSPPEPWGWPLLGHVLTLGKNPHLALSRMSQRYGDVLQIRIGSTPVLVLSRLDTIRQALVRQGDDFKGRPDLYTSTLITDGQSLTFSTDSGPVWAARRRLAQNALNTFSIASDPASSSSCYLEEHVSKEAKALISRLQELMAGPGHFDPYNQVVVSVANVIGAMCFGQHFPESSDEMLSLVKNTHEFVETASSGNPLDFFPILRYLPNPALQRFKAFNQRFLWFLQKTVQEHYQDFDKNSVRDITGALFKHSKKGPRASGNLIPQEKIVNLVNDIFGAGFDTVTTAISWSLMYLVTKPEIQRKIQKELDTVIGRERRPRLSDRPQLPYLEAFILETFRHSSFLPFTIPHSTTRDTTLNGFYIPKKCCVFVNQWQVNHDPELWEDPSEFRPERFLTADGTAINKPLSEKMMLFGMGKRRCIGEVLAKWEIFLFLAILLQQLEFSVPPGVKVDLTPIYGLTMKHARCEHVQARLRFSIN
Chain of 3',5'-cyclic-AMP phosphodiesterase 4B (Homo sapiens) (Q07343 whole entry, looked up): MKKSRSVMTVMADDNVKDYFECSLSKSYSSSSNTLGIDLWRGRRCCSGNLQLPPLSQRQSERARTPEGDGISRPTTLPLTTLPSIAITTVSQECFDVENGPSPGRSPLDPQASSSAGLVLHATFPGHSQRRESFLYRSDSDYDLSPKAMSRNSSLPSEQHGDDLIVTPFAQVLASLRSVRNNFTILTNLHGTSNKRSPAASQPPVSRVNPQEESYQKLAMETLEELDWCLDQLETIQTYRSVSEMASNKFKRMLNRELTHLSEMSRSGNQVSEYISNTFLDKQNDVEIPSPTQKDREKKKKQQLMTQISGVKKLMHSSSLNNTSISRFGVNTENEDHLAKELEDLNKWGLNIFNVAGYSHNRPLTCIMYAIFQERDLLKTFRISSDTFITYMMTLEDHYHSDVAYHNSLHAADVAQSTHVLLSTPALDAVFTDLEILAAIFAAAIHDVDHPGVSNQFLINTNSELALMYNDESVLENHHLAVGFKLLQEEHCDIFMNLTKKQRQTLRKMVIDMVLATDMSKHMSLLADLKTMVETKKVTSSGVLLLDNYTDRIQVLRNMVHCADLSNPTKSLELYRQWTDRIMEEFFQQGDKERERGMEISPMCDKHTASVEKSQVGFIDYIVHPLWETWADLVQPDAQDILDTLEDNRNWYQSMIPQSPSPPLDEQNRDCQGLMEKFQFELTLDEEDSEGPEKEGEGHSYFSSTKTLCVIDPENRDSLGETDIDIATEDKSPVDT
Chain of Cytochrome P450 2C19 (Homo sapiens) (P33261 whole entry, looked up): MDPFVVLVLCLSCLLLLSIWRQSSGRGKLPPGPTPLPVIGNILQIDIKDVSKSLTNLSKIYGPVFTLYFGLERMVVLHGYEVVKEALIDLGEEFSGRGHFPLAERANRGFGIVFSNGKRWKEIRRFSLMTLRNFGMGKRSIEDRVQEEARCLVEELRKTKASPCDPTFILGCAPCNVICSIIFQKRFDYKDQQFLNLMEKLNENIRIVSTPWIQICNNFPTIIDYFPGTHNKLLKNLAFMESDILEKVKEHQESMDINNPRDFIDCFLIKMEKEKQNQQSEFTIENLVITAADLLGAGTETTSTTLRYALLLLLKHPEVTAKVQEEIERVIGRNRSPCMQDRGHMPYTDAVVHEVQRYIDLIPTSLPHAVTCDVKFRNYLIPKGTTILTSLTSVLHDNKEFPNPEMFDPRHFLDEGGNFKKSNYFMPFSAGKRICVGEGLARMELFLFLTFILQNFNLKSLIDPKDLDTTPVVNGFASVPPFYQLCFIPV

CN1CCN(c2ncc3ncc(=O)n(CCC#N)c3n2)CC1
active: Potency [3] 31.6 µM
inactive: Potency [1] > 11.4 µM | activity change, negative = inhibition [2] -10.2% | activity, negative = inhibition [4] -3.39% | Potency [5] > 9.22 µM | Potency [6] > 46 µM | outcome [7] | Potency [8] | Potency [9] | activity change, negative = inhibition [10] 6.98% | Potency [11] | Potency [12] | Potency [13] | Potency [14] | Potency [15]
9.3%: max response [10, 19]
10.7%: max response [10, 20]

COCCn1c(=O)c(-c2cn(C)c3ccccc23)nc2cnc(N3CCOCC3)nc21
6.29%: max response [10, 19]
8.52%: max response [10, 20]
inactive: Potency [1] > 11.4 µM | activity change, negative = inhibition [2] -12.3% | activity change, negative = inhibition [16] 5.44% | activity, negative = inhibition [4] -11.9% | Potency [5] > 9.22 µM | Potency [6] > 46 µM | outcome [7] | Potency [8] | activity change, negative = inhibition [10] 4.05% | Potency [11] | Potency [12] | Potency [13] | Potency [14] | Potency [15]

O=c1c(-c2ccc(F)cc2)nc2cnc(Nc3ccccc3)nc2n1C[C@H]1CCCO1
-27.1%: max response [10, 19]
inactive: Potency [1] > 11.4 µM | activity change, negative = inhibition [2] -19.3% | Potency [5] > 9.22 µM | Potency [6] > 46 µM | outcome [7] | Potency [8] | Potency [17] | Potency [11] | Potency [12] | Potency [13] | Potency [14] | Potency [15]
active: Potency [3] 2 µM | Potency [10] 3.55 µM
-76%: max response [10, 20]

Cc1noc(C)c1-c1cc(N2CCNCC2)ncn1
1.52%: max response [10, 19]
8.99%: max response [10, 20]
inactive: Potency [1] > 11.4 µM | activity change, negative = inhibition [2] -3.92% | activity change, negative = inhibition [16] 7.79% | activity, negative = inhibition [4] 5.3% | Potency [5] > 46 µM | Potency [6] > 46 µM | outcome [7] | Potency [8] | activity change, negative = inhibition [10] 5.16% | Potency [11] | Potency [12] | Potency [13] | Potency [14] | Potency [15]

CN(Cc1ccco1)c1ncncc1-c1cccc(C#N)c1
inactive: Potency [1] > 11.4 µM | activity change, negative = inhibition [2] 21.3% | activity, negative = inhibition [4] 7.25% | Potency [5] > 46 µM | Potency [6] > 46 µM | outcome [7] | Potency [8] | Potency [17] | activity change, negative = inhibition [10] 5.47% | Potency [11] | Potency [12] | Potency [13] | Potency [14] | Potency [15]
active: Potency [3] 12.6 µM | Potency [18] 7.94 µM
17.8%: max response [10, 20]
14.4%: max response [10, 19]
